Consider 102 molecules from PubChem BioAssay AID686978 (National Center for Advancing Translational Sciences (NCATS), 2013).

Values joined by “and” are separate entries in the source; they are usually repeats but may differ in a detail not shown here. Identical values can stand only once. Screen size: about 420,000 compounds; about 64,000 (15%) were called active. About 27% were inconclusive and are not listed. Calls follow the shape of the dose curve; as a rule, active = well fitted inhibition curve with a large enough effect; inconclusive = small, poorly fitted or top-dose-only effect; inactive = flat fitted curve, though single readings scatter. These entries were drawn from the full list. A call without a number means that no potency is given here.
Potency is read from the fitted curve at half-maximal effect.

The nature of the test: qHTS for Inhibitors of human tyrosyl-DNA phosphodiesterase 1 (TDP1): qHTS in cells in absence of CPT. Also: nearly all actives have a fitted effect of over 55% in size. Conditions: DT40 Tdp1-/- hTDP1 cells, no CPT, ATP luminescence, 48 h; activity change, negative = growth inhibition: at 46.2 µM (top of the series). Summed up:
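Growth of hTDP1-complemented DT40 Tdp1-knockout cells is measured by ATP luminescence after at least 48 hr compound exposure at 37 °C, with DMSO substituting for the 20 nM CPT used in the parallel screen.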
Consider `CCOc1ccc(/C=N\NC(=O)c2c(C)nc3cc(C)ccn23)cc1`, for which the Potency entry is “inactive”.

`O=S1(=O)CC(NCc2ccccc2)C(Nc2ccc(Cl)cc2)C1` (configuration not stated): the Potency entry is “inactive”.

As for `Cc1ccc(CCNC(=O)CN2C(=O)CSc3ccc(S(=O)(=O)N4CCOCC4)cc32)cc1`, the Potency was 20.6 µM (active).

On to `Cc1cccc(Nc2ccccc2C(=O)NCc2ccco2)c1C`, for which the Potency is 20.6 µM (active).

Take `CCc1ccc(NC(=O)C(=O)N/N=C(\C)CC(=O)NCCOC)cc1`: the Potency result was “inactive”.

As to `CC(C)c1c(O)nc(SCCOc2ccc(Cl)cc2)[nH]c1=O`, the Potency result is “inactive”.

As for `CCC(=O)Nc1cccc(NC(=O)c2cccnc2)c1`, the Potency entry is “inactive”.

Regarding `Cc1cc(S(=O)(=O)N2CCOCC2)ccc1OCC(=O)N1CCOCC1`, the Potency result was “inactive”.

As to `Cc1ccc(NC(=O)COC(=O)CCc2nc3ccccc3n2-c2ccccc2)c(C)c1`, the Potency result is “inactive”.

Turning to `COc1ccc(C2=CC(c3cccc(OC)c3)n3nnnc3N2)cc1` (configuration not stated), the Potency was 29.1 µM (active).

Take `COc1ccc(Nc2cc(C(=O)NCCCN(C)c3ccccc3)c3ccccc3n2)c(OC)c1`: the Potency was 11.6 µM (active).

On to `CCCS(=O)(=O)N1CCCC(C(=O)N2CCN(c3ccccc3)CC2)C1` (configuration not stated), for which the Potency entry is “inactive”.

`Cc1cccc(N2O[C@H]3C=CC2CCCC3)n1`: the Potency result is “inactive”.

Consider `Cc1ccc2nc(C)cc(N/N=C/c3ccc(F)cc3)c2c1`, for which the Potency result is “inactive”.

As for `CCN(CC)CCNS(=O)(=O)c1ccc(/C=C/C(=O)O)cc1`, the Potency result is “inactive”.

`CCCNC(=O)C1(C)CCN(Cc2ccc(Cl)c(Cl)c2)C1` (configuration not stated): the Potency was 20.6 µM (active).

`CCOC(=O)c1c(NC(=O)c2cc(CC)on2)sc(C(C)=O)c1C`: the Potency entry was “inactive”.

`CCCCNC(=O)CSc1nccn1Cc1ccccc1`: the Potency entry was “inactive”.

Consider `CCOc1ccccc1C(=O)NC1(C(F)(F)F)C(=O)Nc2c1c(=O)[nH]c(=O)n2-c1ccc(F)cc1` (configuration not stated), for which the Potency entry is “inactive”.

In the case of `COc1ccc(CNC(=O)C2CCCC2)cc1`, the Potency result is “inactive”.

For `OCCC1CN(Cc2ccc3nsnc3c2)CCN1C1CCCCC1` (configuration not stated), the Potency entry is “inactive”.

With `CCCCN(C)CCNC(=O)C1CCCN(S(=O)(=O)c2cccc3nsnc23)C1` (configuration not stated), the Potency result was “inactive”.

On to `CCCCNC(=O)C1CCC(CNS(=O)(=O)c2ccc(NC(C)=O)cc2)CC1` (configuration not stated), for which the Potency result is “inactive”.

For `CSc1cccc(NC(=O)CSc2ccccc2)c1`, the Potency entry was “inactive”.

For the molecule `C=CCc1ccccc1OCC(=O)N/N=C/c1ccccc1OCC`, the Potency result is “inactive”.

With `Cc1nnc(NC(=O)/C=C/c2ccco2)s1`, the Potency result is “inactive”.

In the case of `COc1cc(CN2CCNC(=O)C2CC(=O)NCCc2ncccc2C)cc(OC)c1` (configuration not stated), the Potency entry was “inactive”.

For the molecule `O=C(CSc1ncn[nH]1)NCc1ccc2c(c1)OCO2`, the Potency result was “inactive”.

As to `O=C(Nc1ccn(Cc2ccccc2)n1)c1cccc(F)c1`, the Potency entry was “inactive”.

Turning to `S=c1[nH]nc(-c2ccccc2)n1/N=C/c1c[nH]c2ccccc12`, the Potency is 6.51 µM (active).

As for `Cc1cc(C)n2nc(C(=O)OCC(=O)N(CCC#N)c3ccc(F)cc3)nc2n1`, the Potency result is “inactive”.

Regarding `Cc1ccc(/C=C(\C#N)C(=O)Nc2cccc3ncccc23)o1`, the Potency was 25.9 µM (active).

`Cc1ccc(NC(=O)N2CCSc3ccccc32)cc1`: the Potency result was “inactive”.

In the case of `CCC(C(=O)NCc1ccccc1)n1c(Cc2cc(F)cc(F)c2)nc2ccccc21` (configuration not stated), the Potency is 16.4 µM (active).

With `O=C(/C=C/c1c(Cl)cccc1Cl)NCc1ccccc1`, the Potency entry was “inactive”.

Turning to `CCOC(=O)NC(=O)CSc1nnc(SCCC(=O)O)s1`, the Potency entry is “inactive”.

On to `CN(C(=O)c1ccno1)c1nnc(-c2cccnc2)s1`, for which the Potency entry is “inactive”.

For `CC1CCN(C(=O)CN(c2ccc(Oc3ccccc3)cc2)S(C)(=O)=O)CC1`, the Potency is 13 µM (active).

As for `CCN(CC(=O)NC(=O)NCc1ccccc1)Cc1nc2ccccc2c(=O)[nH]1`, the Potency entry is “inactive”.

On to `CC(=O)NC1C(Oc2ccc(C=O)cc2)OC(COC(C)=O)C(OC(C)=O)C1OC(C)=O` (configuration not stated), for which the Potency result was “inactive”.

For the molecule `CCOc1ccc(N2C(=O)CN(c3cccc4ccccc34)C2=S)cc1`, the Potency entry is “inactive”.

As for `O=C(NCCN1CCOCC1)C1CCN(S(=O)(=O)c2ccccc2)CC1`, the Potency entry is “inactive”.

`CN1CC(=O)N=C1N`: the Potency result was “inactive”.

Regarding `Cc1ccc(NC(=O)CN(C)C(=O)c2ccc(Br)o2)cc1`, the Potency entry is “inactive”.

Regarding `Nc1cc(C(F)(F)F)ccc1N1CCOCC1`, the Potency entry is “inactive”.

In the case of `CC1(C(=O)NCc2ccccc2)CSCC(=O)N1CCCN1CCOCC1` (configuration not stated), the Potency entry is “inactive”.

On to `C=CCN(C(=O)Nc1ccc2oc(C)nc2c1)c1ccccc1`, for which the Potency is 20.6 µM (active).

In the case of `O=C(O)c1ccc2c(c1)C(=O)N(NC(=O)c1ccc(O)cc1)C2=O`, the Potency result was “inactive”.

As to `O=C(CCCC(=O)N1CCN(c2cccc(Cl)c2)CC1)c1ccccc1`, the Potency was 18.4 µM (active).

As to `CCCNC(=O)c1cc(C2CCCCN2S(=O)(=O)c2ccc(C#N)cc2)on1` (configuration not stated), the Potency result is “inactive”.

Consider `Nc1ccc(C(=O)Nc2ccccc2N)cc1`, for which the Potency is 2.37 µM (active) and 3.26 µM (active).

With `Cc1nnc(SC(C(=O)c2ccccc2)c2ccccc2)[nH]c1=O` (configuration not stated), the Potency entry is “inactive”.

As to `CC(=O)Nc1nc2c(s1)C(=O)NCC(C)(C)C2`, the Potency result is “inactive”.

Regarding `CN(C(=O)COc1ccccc1)c1nnc(-c2ccncc2)s1`, the Potency entry was “inactive”.

Take `COc1cc([N+](=O)[O-])ccc1NC(=O)COC(=O)CCOc1ccc(C)cc1`: the Potency was 6.51 µM (active).

`O=C(CN1C(=O)S/C(=C\c2ccccc2F)C1=O)NCCCn1ccnc1`: the Potency result is “inactive”.

As for `COC(=O)c1ccc(NC(=O)CSc2nncn2-c2cccnc2)cc1`, the Potency result is “inactive”.

Consider `NC(=O)c1ccsc1NC(=O)c1ccco1`, for which the Potency result was “inactive”.

In the case of `CC1O[C@@H](Oc2c(-c3ccc(O)c(O)c3)oc3cc(O)cc(O)c3c2=O)C(O)C(O)C1O` (some centres not stated), the Potency entry is “inactive”.

As for `Cc1ccccc1CNC(=O)C1CCCN(S(=O)(=O)N(C)c2ccc(F)cc2)C1` (configuration not stated), the Potency was 18.4 µM (active).

As to `Cc1nnc2n1N=C(c1ccc3c(c1)NC(=O)CO3)CS2`, the Potency entry is “inactive”.

On to `CN(CCOc1ccccc1)Cc1nc2cc(Cl)ccc2c(=O)[nH]1`, for which the Potency entry is “inactive”.

In the case of `COC(=O)Cc1ccc(Oc2ncc(C(F)(F)F)cc2Cl)cc1`, the Potency entry is “inactive”.

On to `Cc1ccc(S(=O)(=O)N2CCN(c3nc(-n4cnc5ccccc54)nc4ccccc34)CC2)cc1`, for which the Potency result was “inactive”.

Take `Cc1ccccc1N1CCN(CC(=O)NCc2ccc(Cl)cc2)CC1`: the Potency entry was “inactive”.

For `Cc1cc(C)cc(NS(=O)(=O)Cc2ccccc2)c1`, the Potency result was “inactive”.

As to `COc1ccc(-c2nc3c(c(SCC(=O)Nc4ccc(C(=O)O)cc4)n2)Cc2ccccc2O3)cc1`, the Potency result is “inactive”.

As to `COc1cc(C)c(C)cc1S(=O)(=O)N1CCCc2ccccc21`, the Potency was 16.4 µM (active).

With `O=C(Cn1cnc2c(OCc3ccccc3)ncnc21)NCCCn1ccnc1`, the Potency entry was “inactive”.

Turning to `COc1ccc(Nc2nc(-c3ccccc3)cs2)cc1`, the Potency entry is “inactive”.

Take `Cc1ccc(S(=O)(=O)N2CCN(S(=O)(=O)N3CCOCC3)CC2)cc1`: the Potency entry is “inactive”.

Turning to `O=C(Nc1ccccc1Cl)c1ccc2nsnc2c1`, the Potency result was “inactive”.

As to `Cc1ccc(CN2C(=O)SC(Nc3ccccc3)C2=O)cc1` (configuration not stated), the Potency result was “inactive”.

For `COc1ccc(-c2ccc(Nc3ccc(S(=O)(=O)N4CCCC4)cc3)nn2)cc1OC`, the Potency was 18.4 µM (active).

As for `COc1ccc(CCNC(=O)CCCCCNC(=O)N2CCn3c2nc2ccccc23)cc1OC`, the Potency entry is “inactive”.

`O=C(c1cnccn1)N1CCN(S(=O)(=O)c2cccc(Cl)c2)CC1`: the Potency entry is “inactive”.

As to `c1ccc2c(c1)OCC(CNc1ncnc3nc[nH]c13)O2` (configuration not stated), the Potency is 13 µM (active).

As to `COc1ccc(OC)c2[nH]c(=O)c(CCNC(=O)C(=O)c3c[nH]c4ccccc34)cc12`, the Potency was 7.31 µM (active).

As to `CCN(CC)S(=O)(=O)c1ccc(N2CCCC2)c(NC(=O)c2ccc([N+](=O)[O-])o2)c1`, the Potency is 23.1 µM (active).

On to `O=c1[nH]c(N2CCOCC2)nc2ccccc12`, for which the Potency result was “inactive”.

For the molecule `O=C(NCc1ccccc1)C1CCCN(c2nc3ccsc3c(=O)s2)C1` (configuration not stated), the Potency result was “inactive”.

`COn1c(=O)c(=O)n(OC)c2ccccc21`: the Potency entry is “inactive”.

Turning to `S=c1[nH]nc(-c2ccco2)n1/N=C/c1ccc(Br)s1`, the Potency entry was “inactive”.

Take `CCOC(=O)c1ccccc1NC(=O)CSc1nc2ccccc2c(=O)[nH]1`: the Potency result is “inactive”.

Turning to `CN(C)Cc1c(C(=O)N/N=C/c2ccccc2OCc2ccc(F)cc2)nnn1-c1nonc1N`, the Potency result is “inactive”.

As for `COc1ccc(CCN2C(=O)C3CC=C(C)CC3C2=O)cc1OC` (configuration not stated), the Potency result was “inactive”.

As for `Cc1c(Cl)cnc(NC(=O)COC(=O)C2CCCC2)c1Cl`, the Potency entry is “inactive”.

As to `CC12CN3CCN(CC(C3)/C1=N\NC(=O)c1ccccc1N)C2`, the Potency entry was “inactive”.

Turning to `Cc1cccc2cc(CN(Cc3cccs3)C(c3nnnn3C3CCCC3)C(C)C)c(=O)[nH]c12` (configuration not stated), the Potency result is “inactive”.

With `C/C(=C/c1ccccc1)C(=O)N1CCN(c2ccccc2)CC1`, the Potency entry is “inactive”.

Turning to `COc1ccc(NC(=O)N2CCCn3nc(C)cc32)cc1OC`, the Potency result is “inactive”.

With `COc1cccc(CNC(=O)CCC2CCCN(C(=O)c3cc(C)[nH]n3)C2)c1` (configuration not stated), the Potency entry was “inactive”.

Turning to `CCNC(=O)C1(C)CCCN1C(=O)c1ccc(N(C)C)cc1` (configuration not stated), the Potency entry was “inactive”.

For `Cc1cccc(N2C(=O)SC(N(CC(=O)O)c3cccc(C)c3)C2=O)c1` (configuration not stated), the Potency result was “inactive”.

As to `CSc1ccc(S(=O)(=O)NCC(=O)OCC(=O)NC2(C#N)CCCCC2)cc1[N+](=O)[O-]`, the Potency entry is “inactive”.

Take `CCCNC(=O)CCn1cc(-c2ccc(OC)cc2)nc1CCN`: the Potency result was “inactive”.

For `CCOc1ccc2nc(N3CCC(C(=O)Nc4cc(C)ccc4C)CC3)sc2c1`, the Potency was 16.4 µM (active).

In the case of `COc1ccnc(Oc2ccccc2)c1-c1ncn[nH]1`, the Potency entry is “inactive”.

As to `COc1ccc(C2CC(=O)C=C(NCC3CCCO3)C2)cc1` (configuration not stated), the Potency result is “inactive”.

For the molecule `Cc1ccc(N/C(N)=N/c2nc(C(F)(F)F)cc(C(F)(F)F)n2)cc1`, the Potency result is “inactive”.

With `CCOC(=O)C1CCCN(S(=O)(=O)c2ccc3c(c2)C(C)(C)C(=O)N3C)C1` (configuration not stated), the Potency result is “inactive”.

Regarding `COCC(=O)Nc1ccc(Br)cc1`, the Potency result was “inactive”.
